The panel holds about 83,000 compounds, 20% with a hit somewhere; the sample as a whole holds those more often.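 In brief: 96-well plates, 48 h treatment, single concentration, percent growth endpoint.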 Calls of active or inactive are those of the source. Rule for the calls: active = growth percent below 10; inactive = the rest.
Assays:
Experiment in all cases: NCI-60 one-dose screen, 48 h (100 = growth as untreated, 0 = no growth, -100 = all killed)
Settings in all cases: 10 µM
[1] = system: HCT-15 colon
[2] = system: HT29 colon
[3] = system: SNB-75 CNS
[4] = system: SNB-19 CNS
[5] = system: U251 CNS
[6] = system: PC-3 prostate
[7] = system: SK-MEL-5 melanoma
[8] = system: UACC-62 melanoma
[9] = system: LOX IMVI melanoma
[10] = system: SK-MEL-28 melanoma
[11] = system: SK-MEL-2 melanoma
[12] = system: EKVX NSCLC
[13] = system: SN12C renal
[14] = system: UO-31 renal
[15] = system: TK-10 renal
[16] = system: ACHN renal
[17] = system: A498 renal
[18] = system: CCRF-CEM leukemia
[19] = system: MOLT-4 leukemia

Measured: growth

O=C(Nc1ccc(F)cc1)c1cc2ccccc2cc1O
inactive: [1] 76% | [2] 95.8% | [3] 91.8% | [4] 83.3% | [5] 79.6% | [6] 42.9% | [7] 65.7% | [8] 57.6% | [9] 76% | [10] 88.7% | [11] 84.7% | [12] 87.2% | [13] 79.1% | [14] 63.9% | [15] 141% | [16] 80.8% | [17] 69.2% | [18] 71.6% | [19] 46.9%

CN(C)CCCOc1ccc(NC2=C(Cl)C(=O)C(Nc3ccc(OCCCN(C)C)cc3)=C(Cl)C2=O)cc1
active: [1] -82% | [2] -54.1% | [3] -77.9% | [4] -48.6% | [5] -91.2% | [6] -7.37% | [7] -96.6% | [8] -74.9% | [9] -80.5% | [11] -40.2% | [12] -89% | [13] -91.6% | [14] -99% | [15] -98.7% | [16] -94.1% | [17] -49% | [18] -31.2% | [19] -23.4%
inactive: [10] 39.4%

O=C(CCCCC(=O)Oc1c(Cl)cc(Cl)cc1[N+](=O)[O-])Oc1c(Cl)cc(Cl)cc1[N+](=O)[O-]
inactive: [1] 100% | [2] 103% | [3] 93.9% | [4] 105% | [5] 98% | [6] 104% | [7] 102% | [8] 102% | [9] 92% | [10] 111% | [11] 93.6% | [12] 93.2% | [13] 105% | [14] 87.1% | [15] 91.3% | [16] 105% | [17] 114% | [18] 73.6% | [19] 78.1%

O=C1c2ccccc2C(=O)c2c1ccc(C(Br)Br)c2Cl
active: [5] -26% | [9] -84.4% | [13] -48.5% | [16] -74.1% | [18] -6.37% | [19] -1.06%
inactive: [1] 44% | [2] 52.5% | [3] 91.4% | [4] 42.9% | [6] 40.5% | [7] 74% | [8] 47.2% | [10] 92.3% | [11] 60.7% | [12] 66.6% | [14] 52.4% | [15] 83.9% | [17] 108%

S=C(NCc1ccccc1)NCc1ccccc1
inactive: [1] 107% | [2] 97% | [3] 82.2% | [4] 95.1% | [5] 91.6% | [6] 84.3% | [7] 98.3% | [8] 102% | [9] 95.6% | [10] 107% | [11] 97.9% | [12] 102% | [13] 96.3% | [14] 87.1% | [15] 83.2% | [16] 105% | [17] 80% | [18] 95.9% | [19] 94.9%

Reference: PubChem BioAssay (NCI)
